SKKanGAS inh: SKKanGAS growth inhibition; S. pyogenes SKKanGAS, kanamycin growth, BacTiter-Glo, 6 h; inhibition, % at 7.5 µM; actives 1.3% (n = 300,000); AID 1662;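 active means mean replicate score, as percent of positive control median, at least 50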;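 further: strain carries kanamycin resistance gene driven by streptokinase promoter and grows in 40 µg/ml kanamycin; loss of luminescence reflects streptokinase promoter inhibition or plain growth inhibition; 0% = median of DMSO wells and 100% = positive control at its reference dose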
tim10-1 inh: growth inhibitors of tim10-1 mutant yeast; S. cerevisiae tim10-1 ts strain growth, BacTiter-Glo, 24 h; inhibition, % at 20 µM; AID 463190; actives 2.2% (n = 330,000);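 active means inhibition of at least 40%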;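 further: mutant grown at 25 °C; 0% = DMSO wells with yeast and 100% = wells holding no yeast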
NLRP3 yeast inh: blocks the NALP3 inflammasome reconstituted in yeast | Yeast reconstituted NLRP3/ASC/caspase-1, beta-gal luminescence, 24 h | inhibition, % at 10 µM | actives 0.39% (n = 330,000) | AID 2825;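 active means inhibition of 50% or more; inactive means inhibition below 50%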;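 further: plate controls were induced DMSO wells for no effect and uninduced yeast grown without galactose for full effect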
tim23-1 inh: tim23-1 yeast growth inhibition; actives 1.3% (n = 330,000); S. cerevisiae tim23-1 growth, BacTiter-Glo luminescence, 24 h; inhibition, % at 20 µM;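 active means growth inhibition of the mutant yeast at or above 50%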;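 further: temperature-sensitive mutant grown at 25 °C; plate controls were DMSO-treated mutant yeast for no effect and medium wells lacking yeast for full effect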
TIM10 inh: inhibits growth of TIM10 yeast strain; S. cerevisiae TIM10 strain growth, BacTiter-Glo luminescence, 24 h; inhibition, % at 10 µM; actives 1.4% (n = 330,000);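 active means inhibition of 40% or more at the single tested concentration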;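 further: wild-type TIM10 isogenic control strain grown at permissive 25 °C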
tim23-1 conf: tim23-1 yeast growth inhibition, confirmed; shares compounds with tim23-1 inh; S. cerevisiae tim23-1 growth, BacTiter-Glo luminescence, 24 h; actives 83% (n = 4,400); inhibition, % at 20 µM;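 active means inhibition above about 39% in either of two replicate wells at 20 µM, limit read from the data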;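 further: temperature-sensitive tim23-1 mutant grown at 25 °C; 0% = DMSO wells with yeast and 100% = medium wells without yeast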
Numbers without * were called inactive; . = no result shown. Rows were chosen to be rich in hits. Some 4.6% of all compounds tested hit in one or more screens of this group.

SMILES | SKKanGAS inh | tim10-1 inh | NLRP3 yeast inh | tim23-1 inh | TIM10 inh | tim23-1 conf
CCOC(=O)c1sc(=NC(=O)c2ccco2)n(C)c1C | . | 15 | 33 | 54* | 25 | 44*
CC1CCCN(C(=O)CN2C(=O)CSc3ccc(S(=O)(=O)N4CCOCC4)cc32)C1 (centres undefined) | -5 | 3 | 2 | -16 | 3 | .
CN(C#N)c1nc(Cl)nc(Nc2cccc(Cl)c2)n1 | 7 | 40 | 10 | 69* | 13 | -55
COc1ccc(C(=O)N/N=C/c2ccc(OC)c(COc3ccc(F)cc3)c2)cc1 | 14 | 18 | 20 | 22 | 9 | .
COc1ccc2c(=O)c3c(=O)n(Cc4ccco4)c(-c4ccccc4)nc3oc2c1 | 18 | 33 | 7 | 59* | 32 | 39*
CSC(SC)=C(C#N)C(=O)c1ccccc1 | -2 | 37 | 8 | 80* | 10 | 85*
CSc1ccccc1NC(=O)COC(=O)CCc1ccccc1 | -1 | 3 | 18 | 15 | 6 | .
NC(=O)c1cc(S(=O)(=O)N2CCCC2)ccc1OCCOc1ccccc1 | . | 18 | 3 | 13 | 8 | .
Cc1nc(NS(=O)(=O)c2ccc(Br)cc2)c2c3c(sc2n1)CCC3 | 44 | 14 | 10 | 32 | 20 | .
CC(=O)Nc1ccc(C2=NN(c3ccccc3)C(c3ccccc3)C2)cc1 (centres undefined) | 18 | 30 | 25 | 30 | 20 | .
CC(C)S(=O)(=O)CC(=O)c1ccc(Cl)cc1 | 3 | 28 | 3 | 12 | 7 | .
CC(OC(=O)CCC(=O)N1CCN(S(=O)(=O)c2ccc3ccccc3c2)CC1)C(=O)NC(N)=O (centres undefined) | -2 | -7 | -3 | -3 | 14 | .
COc1cc(OC)c(C(=O)OCC(=O)NCC2CCCCC2)cc1OC | . | 9 | -4 | 0 | 9 | .
COc1ccccc1OCC(=O)N/N=C/c1c(O)ccc2ccccc12 | 32 | 36 | 25 | 59* | 30 | 55*
CCOC(=O)C1=C(C2=CCCCC2)c2ccc(OC)cc2N(S(=O)(=O)C(F)(F)F)C1C(=O)OCC (centres undefined) | . | 36 | . | 53* | 25 | 40*
COc1cc(S(=O)(=O)N2CCN(Cc3ccc4c(c3)OCO4)CC2)ccc1NC(C)=O | . | 23 | 5 | 7 | 8 | .
O=C(O)c1ccc(-c2nnc(-c3ccccc3)o2)cc1 | 31 | 10 | -2 | 15 | 15 | .
O=C(CN1C(=O)NC2(CCCC2)C1=O)NCc1ccccc1 | . | 0 | -14 | -2 | -6 | .
N/C(CC(=O)Nc1ccc(F)cc1F)=N\OC(=O)c1cccs1 | 4 | 34 | -1 | 61* | 30 | 40*
O=C(O)c1cnn(-c2nc(-c3cccc(F)c3)cs2)c1C(F)(F)F | 0 | 1 | 4 | 14 | -10 | .
O=C(Nc1ccc(Br)c(Cl)c1)c1ccco1 | -5 | 28 | 12 | 62* | 36 | 72*
O=C(C1CCCO1)N1N=C(c2ccc(Br)cc2)CC1c1ccco1 (centres undefined) | 6 | 37 | 22 | 39 | 27 | .
Cc1ccc(S(=O)(=O)NC(C(=O)Oc2ccc3c(C(F)(F)F)cc(=O)oc3c2)c2ccccc2)cc1 (centres undefined) | 3 | 22 | -1 | 28 | 10 | .
COc1ccc(-c2cc(-c3ccccc3)n[nH]2)c(O)c1 | 26 | 10 | 29 | 69* | 4 | 57*
O=C(Nc1cccc(NC(=O)c2ccc(-c3cccc(Br)c3)o2)c1)c1ccco1 | 41 | -47 | 17 | 60* | 19 | 43*
O=C(Nc1nccs1)c1ccc(Br)s1 | 1 | 33 | 50 | 64* | 31 | 52*
Cc1cc(C(=O)Nc2ccc(Cl)cc2)c(C)n1-c1ccccc1 | 12 | 39 | 10 | 56* | 36 | 54*
COc1ccc(C(CC(=O)NC(C)c2ccc(-c3ccccc3)cc2)NC(C)=O)cc1 (centres undefined) | 5 | 7 | 8 | 9 | 15 | .
COc1cccc(C(=O)NCC(c2ccco2)N2CCOCC2)c1 (centres undefined) | 2 | 0 | 13 | 13 | -4 | .
CC(OC(=O)Cc1ccc(Br)cc1)C(=O)NC1CCCC1 (centres undefined) | . | 0 | 19 | -9 | -6 | .
